In general, Inhibition refers to the share of the control response that was lost under treatment. Lower therefore signals a weak effect.

Consider 28 compounds from ChEMBL document CHEMBL1157539, “Thousands of chemical starting points for antimalarial lead identification” (Nature, 2010).

Common to all, as to format: functional
Assay [1] relates to Plasmodium falciparum. The assay can be described thus: GSK_TCMDC: Inhibition of Plasmodium falciparum 3D7 in whole red blood cells, using parasite LDH activity as an index of growth. Test compounds present at 2uM.
For assay [2], the system named is Plasmodium falciparum. Put plainly: GSK_TCMDC: Inhibition of Plasmodium falciparum Dd2 in whole red blood cells, using parasite LDH activity as an index of growth. Test compounds present at 2uM.
Assay [3] deals with HepG2. Put plainly: GSK_TCMDC: Percent inhibition of human HepG2 cell line. Test compounds present at 10uM.

For the compound `CCOc1ccc(C(=O)Nc2cc(Br)c3c(c2)CNCC3)cc1Cl.Cl`, the values for the Inhibition in assay [1], in assay [2] and in assay [3] were 92%, 8% and 13%, respectively.

With `O=C(O)C(F)(F)F.c1ccc(CCNCc2ccc(-c3cccc(-c4nc5ccccc5[nH]4)c3)cc2)nc1`, the values for the Inhibition in assay [1], in assay [2] and in assay [3] were 100%, 87% and 36%, respectively.

For the compound `Fc1ccc2[nH]c(-c3cccc(-c4ccc(CN5CCN(c6ccncc6)CC5)cc4)c3)nc2c1.O=C(O)C(F)(F)F`, the Inhibition in assay [1] came out at 100%; in assay [2] it was 67%; in assay [3], 39%.

Consider `O=c1c(Br)c(C(F)(F)F)[nH]c2ccc(Oc3ccccc3)cc12`, for which the Inhibition is given as 91% in assay [1], 17% in assay [2] and 6% in assay [3].

Take `CCN1CCN(CCNc2c3ccccc3nc3ccccc23)CC1.Cl`: the results for the Inhibition in assay [1], in assay [2] and in assay [3] were 93%, 8% and 45%, respectively.

As to `Nc1cccc(CNCc2cccc(-c3cccc(-c4nc5cc(C(F)(F)F)ccc5[nH]4)c3)c2)c1.O=C(O)C(F)(F)F`, the figures for the Inhibition in assay [1], in assay [2] and in assay [3] were 100%, 96% and 8%, respectively.

Regarding `NC(=O)c1cccc(C(=O)Nc2cccc(-c3ccc(-c4nc5cc(C(F)(F)F)ccc5[nH]4)cc3)c2)c1`, the Inhibition in assay [1] was 100%; in assay [2] it was 78%; in assay [3] it was 83%.

Regarding `CN1CCC(Oc2cc(CN3CC[C@H](NC(=O)c4ccc(Cl)c(Cl)c4)C3)ccc2I)C1.O=C(O)C(F)(F)F` (some centres undefined), the Inhibition in assay [1] turned out to be 97%; in assay [2], 24%; in assay [3] it was 68%.

Consider `O=C(O)C(F)(F)F.c1ccc2[nH]c(-c3ccc(-c4ccc(CN5CCN(CCN6CCOCC6)CC5)cc4)cc3)nc2c1`, for which the figures for the Inhibition in assay [1], in assay [2] and in assay [3] were 98%, 99% and 43%, respectively.

For the compound `O=C(Nc1ccc(Cl)cc1Cl)NC1CCN(CCCCCNC(=O)C2CC2c2ccc(Cl)c(Cl)c2)CC1` (centres undefined), the Inhibition was 100% in assay [1], 30% in assay [2] and 67% in assay [3].

For the compound `COc1cc2nc(NCCn3cccn3)nc(NCCc3ccccc3)c2cc1OC`, the Inhibition in assay [1] is on record as 100%; in assay [2] it was 100%; in assay [3], 12%.

With `CCCCCCN1CCN(Cc2cccc(NC(=O)c3ccc(Cl)c(Cl)c3)c2)CC1.O=C(O)C(F)(F)F`, the figures for the Inhibition in assay [1], in assay [2] and in assay [3] were 85%, 51% and 31%, respectively.

As for `O=C(O)C(F)(F)F.c1ccc(CN2CCC(NCc3ccc(-c4ccc(CNC5CCCC5)cc4)cc3)CC2)cc1`, the Inhibition in assay [1] came to 100%; in assay [2], 98%; in assay [3], 24%.

As for `Cc1cccc2nc(-c3ccc(-c4ccc(NC(=O)Nc5ccc(F)c(F)c5F)cc4)s3)[nH]c12`, the Inhibition is recorded as 100% in assay [1], 99% in assay [2] and 58% in assay [3].

`Cc1cc(NC(=O)Nc2ccc3nccc(N4CCN(C)CC4)c3c2)ccc1Br`: the Inhibition came out at 100% in assay [1], 100% in assay [2] and 31% in assay [3].

On to `N#Cc1ccc(-c2ccc(OCC(O)CN3CCCN(Cc4cccc(O)c4Cl)CC3)cc2)cc1` (centres undefined), for which the Inhibition stood at 98% in assay [1], 66% in assay [2] and 3% in assay [3].

Take `O=C1NC(C(=O)Nc2ccccc2)C(c2ccccc2)S1` (centres undefined): the Inhibition in assay [1] came to 95%; in assay [2], 99%; in assay [3], 0%.

On to `CCCCCC(C)N/C(=N/c1ccccc1Br)Nc1ccc(C#N)cc1O` (centres undefined), for which the Inhibition in assay [1] came out at 98%; in assay [2], 95%; in assay [3], 2%.

For the compound `CCn1c(SCc2ccccc2)nc2c1c(=O)[nH]c(=O)n2C`, the Inhibition turned out to be 96% in assay [1], 30% in assay [2] and 1% in assay [3].

As for `Nc1cccc(CNCc2ccc(-c3cccc(-c4nc5ccccc5[nH]4)c3)cc2)c1.O=C(O)C(F)(F)F`, the values for the Inhibition in assay [1], in assay [2] and in assay [3] were 100%, 78% and 12%, respectively.

Turning to `Cc1ccc2ncc(Cl)c(CCN3CCC(NCc4ccc5c(n4)NC(=O)CS5)CC3)c2n1.Cl`, the results for the Inhibition in assay [1], in assay [2] and in assay [3] were 90%, 12% and 13%, respectively.

Turning to `COCCOc1cccc(CN2CCC(c3cc4nc(C)cc(C(F)(F)F)n4n3)C2)c1.O=C(O)CC(O)(CC(=O)O)C(=O)O` (centres undefined), the results for the Inhibition in assay [1], in assay [2] and in assay [3] were 85%, 74% and 25%, respectively.

Take `CN1CCC(NCc2cccc(-c3nn(C)c4nc(NC5CCCC5)ncc34)c2)CC1`: the values for the Inhibition in assay [1], in assay [2] and in assay [3] were 98%, 44% and 1%, respectively.

For `O=C(NC1CCN(CC2(c3ccccc3F)CCCC2)CC1)c1cc[nH]n1`, the Inhibition in assay [1] was found to be 93%; in assay [2], 91%; in assay [3] it was 0%.

`CCOc1ccc2c(c1)N(C(=O)C=Cc1ccccc1)C(C)(C)c1ssc(=S)c1-2`: the results for the Inhibition in assay [1], in assay [2] and in assay [3] were 83%, 77% and 3%, respectively.

Regarding `CN1CCC(NCc2ccc(-c3ccc(S(=O)(=O)NCc4ccccc4)cc3)cc2)CC1.O=C(O)C(F)(F)F`, the Inhibition in assay [1] is on record as 99%; in assay [2], 51%; in assay [3] it was 40%.

With `COc1cc(F)c2ncc(Cl)c(CCN3CCC(NCc4ccc5c(n4)NC(=O)CS5)CC3)c2c1.Cl`, the Inhibition amounted to 99% in assay [1], 41% in assay [2] and 18% in assay [3].

With `Cc1ccc(Nc2nccc(Nc3ccc4c(c3)nc(Nc3cc(C(C)(C)C)on3)n4C)n2)cc1S(C)(=O)=O`, the Inhibition was determined as 100% in assay [1], 99% in assay [2] and 30% in assay [3].
